# Laboratory results as given in PubChem BioAssay (Tox21).
# Values joined by “and” are separate entries in the source; they are usually repeats but may differ in a detail not shown here. Equal entries are not always repeated. Records with an inconclusive call do not appear. Entries that show only a call come without a potency. The source holds several records for some structures; these can differ, active in one and inactive in another. Active and inactive are the calls of the source. Unless noted, calls follow the shape of the dose curve; as a rule, active = well fitted curve in the direction sought with a large enough effect in the repeat runs; inconclusive = weak or mixed curves; inactive = no such curve, though single readings can be large; an effect the other way counts as inactive or inconclusive.
# Columns and labels:
# [1] = qHTS assay to identify small molecule agonists of the estrogen receptor alpha (ER-alpha) signaling pathway in the presence of an antagonist - cell viability counter screen (AID 1259386);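 also: series mostly up to about 92 µM; cells exposed to compounds for 22 h at 37 °C before the viability read; nearly all actives have a fitted effect of over 30% in size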
# Summary of the method: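 Cell viability in VM7Luc4E2 cells (endogenous full-length ER-alpha) measured by CellTiter-Fluor fluorescence in the same wells as the luciferase screen. Cells pre-cultured 5 days in charcoal-stripped serum, then treated 22 h with compounds at 15 concentrations plus 10.0nM ICI-182,780.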
# [2] = biological target: Progesterone receptor (Homo sapiens) (UniProt P06401); assay: qHTS assay to identify small molecule agonists of the progesterone receptor (PR) signaling pathway (AID 1346784; calls by dose curve; also: nearly all actives have a fitted effect of over 30% in size)
# Summary of the method: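 Compounds were tested for PR agonism in HEK 293T cells bearing a beta-lactamase gene under UAS control. Treatment lasted 16 hr at 37C; signal came from fluorescence of a FRET substrate.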
# [3] = qHTS assay to identify small molecule antagonists of the progesterone receptor (PR) signaling pathway - cell viability counter screen (AID 1346798); also: nearly all actives have a fitted effect of over 50% in size; also: potency is read from the fitted curve at half-maximal effect
# Summary of the method: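 Following a 4 hr attachment, PR-UAS-bla HEK293T cells in charcoal-stripped FBS medium were exposed to compounds with R5020 for 16 hr; CellTiter-Glo was added and luminescence read after 30 min at room temperature.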
# [4] = qHTS assay to identify small molecule antagonists of the TGF-beta/Smad signaling pathway - cell viability counter screen (AID 1346824); also: nearly all actives have a fitted effect of over 50% in size
# Summary of the method: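 SBE-bla HEK 293T cells, incubated overnight, then compound plus 0.25 ng/mL TGF-beta1 (stock added) for 5 hr at 37 C. Viability was read in the same wells by CellTiter-Glo luminescence after 30 min at room temperature.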
# [5] = qHTS assay to identify small molecule agonists of the TGF-beta/Smad signaling pathway - cell viability counter screen (AID 1346829); also: top concentration of the series differs between compounds; nearly all actives have a fitted effect of over 45% in size
# Summary of the method: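 Same-well cytotoxicity: CellTiter-Glo added after the 2 hr room-temperature beta-lactamase substrate step, luminescence measured 30 min later; cells had 5 hr of compound at 37 C.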
# [6] = qHTS assay to identify small molecule agonists of the TGF-beta/Smad signaling pathway (AID 1346859; active = well fitted activation curve with a large enough effect in the signal ratio in the repeat runs, not every such curve was filed as active; the % refers to the signal ratio; also: series mostly up to about 77 µM)
# Summary of the method: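 Each well held 4,000 SBE-bla HEK 293T cells incubated overnight before compound addition; 5 hr later the cleavable FRET substrate went on for 2 hr at room temperature, and fluorescence was read at two emissions.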
# [7] = Caspase-3/7 induction in HepG2 cells by small molecules, qHTS assay (AID 1346978); also: nearly all actives have a fitted effect of over 15% in size
# Summary of the method: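 Wild-type HepG2 cells, 2,000/well, settled 5 hr at 37 C and 5% CO2, then compound-treated for 17 hr; caspase-3/7 activity read by luminescent Caspase-Glo 3/7 after 30 min at room temperature.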
# [8] = Caspase-3/7 induction in CHO-K1 cells by small molecules, qHTS cell viability counter screen (AID 1346979); also: nearly all actives have a fitted effect of over 35% in size; also: potency is read from the fitted curve at half-maximal effect
# Summary of the method: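 CellTiter-Fluor viability check, qHTS format: wild-type CHO-K1, 16hr compound treatment, 1hr reagent incubation, fluorescence read.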
# [9] = Caspase-3/7 induction in CHO-K1 cells by small molecules, qHTS assay (AID 1346980); also: nearly all actives have a fitted effect of over 15% in size
# Summary of the method: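 Wild-type CHO-K1 cells exposed to compounds for 17hr at 37 C, 5% CO2. Caspase-3/7 activity then measured by Caspase-Glo 3/7 luminescence after 30min at room temperature.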
# [10] = Caspase-3/7 induction in HepG2 cells by small molecules, qHTS cell viability counter screen (AID 1346981); also: nearly all actives have a fitted effect of over 30% in size; also: potency is read from the fitted curve at half-maximal effect
# Summary of the method: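 Wild-type HepG2 cells, 2,000/well, settled 5 hr at 37 C, 5% CO2 before compound addition. Viability read by CellTiter-Fluor fluorescence, reagent added after 16 hr compound exposure, then 1 hr at 37C, in the same wells as the caspase read.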
# [11] = biological target: Nuclear receptor subfamily 1 group I member 2 (Homo sapiens) (UniProt O75469); assay: Human pregnane X receptor (PXR) small molecule agonists, qHTS assay (AID 1346982); also: nearly all actives have a fitted effect of over 35% in size; also: potency is read from the fitted curve at half-maximal effect
# Summary of the method: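 PXR-Luc HepG2 reporter cells (CYP3A4-driven luciferase) in 5% charcoal-stripped FBS medium, plated 5 h before compound addition, then treated 24 h at 37C. Luciferase read by ONE-Glo luminescence after 30 min at room temperature.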
# [12] = biological target: Thyrotropin-releasing hormone receptor (Homo sapiens) (UniProt P34981); assay: qHTS assay to identify small molecule antagonists of the thyrotropin-releasing hormone receptor (TRHR) signaling pathway (AID 1346877; active = well fitted inhibition curve with a large enough effect in the repeat runs, not every such curve was filed as active; also: series mostly up to about 51 µM)
# Summary of the method: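 TRHR-expressing HEK293 cells loaded with calcium dye for 2 h at 37 C; compounds pre-incubated 5 min at room temperature before TRH challenge at 1 nM final. Intracellular calcium fluorescence read kinetically for 3 min; 15 concentrations in triplicate.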
# [13] = biological target: Thyrotropin-releasing hormone receptor (Homo sapiens) (UniProt P34981); assay: qHTS assay to identify small molecule agonists of the thyrotropin-releasing hormone receptor (TRHR) signaling pathway (AID 1346891; calls by dose curve; also: series mostly up to about 58 µM)
# Summary of the method: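 Screening of agonists relied on calcium signalling in HEK293 cells expressing human TRHR: dye loading 2 h at 37 °C preceded compound addition and a 3-min fluorescence time course.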
# [14] = Human pregnane X receptor (PXR) small molecule agonists, qHTS cell viability counter screen (AID 1346977); also: nearly all actives have a fitted effect of over 50% in size
# Summary of the method: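 Tox21 qHTS format; PXR-Luc HepG2, 2,000/well, charcoal-stripped FBS 5%. Cpd exposure 24hr. Read: CellTiter-Fluor fluorescence, multiplexed with luciferase.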
# [15] = biological target: Cytochrome P450 2D6 (Homo sapiens) (UniProt P10635); assay: Cytochrome P450 Family 2 Subfamily D Member 6 (CYP2D6) small molecule antagonists: luciferase reporter qHTS assay (AID 1671196); also: nearly all actives have a fitted effect of over 50% in size; also: potency is read from the fitted curve at half-maximal effect
# Summary of the method: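 Cell-free P450-Glo system: CYP2D6 with proluciferin substrate was pre-incubated with compound for 10 min, then reacted with NADPH regeneration for 1 h at room temperature. Luciferin product was detected after 20 min, and data were reported as relative luminescence units.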
# [16] = biological target: Nuclear receptor subfamily 1 group I member 2 (Rattus norvegicus) (UniProt Q9R1A7); assay: Rat pregnane X receptor (rPXR) activation by small molecules, qHTS assay (AID 1346983); conditions: rPXR luciferase reporter cells, One-Glo luminescence, 24 h; max activation: stronger effect = higher value; also: nearly all actives have a fitted effect of over 20% in size; also: potency is read from the fitted curve at half-maximal effect
# Summary of the method: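 Cell-based rPXR activation assay: rPXR cells, 2,000 per well, rested 5hr at 37 C, then exposed to compounds in DMSO for 24 hr at 37 C. Luciferase activity read by One-Glo luminescence after 30 min at room temperature.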
# [17] = biological target: Nuclear receptor subfamily 1 group I member 2 (Homo sapiens) (UniProt O75469); assay: CYP3A4 induction through human pregnane X receptor (PXR) by small molecules, qHTS assay (AID 1346984); also: nearly all actives have a fitted effect of over 40% in size
# Summary of the method: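 DPX-2 HepG2 cells carrying a PXR response element and CYP3A4-promoter luciferase construct, treated with compounds 24 hr at 37C. Then P450-Glo CYP3A4 Luciferin-IPA substrate (3uM final) for 3 hr at 37C, One-Glo added, luminescence read.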
# [18] = biological target: Nuclear receptor subfamily 1 group I member 2 (Homo sapiens) (UniProt O75469); assay: Human pregnane X receptor (PXR) activation by small molecules, qHTS assay (AID 1346985); also: nearly all actives have a fitted effect of over 40% in size
# Summary of the method: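 DPX-2 cells (HepG2 co-transfected with a PXR response element and a CYP3A4-promoter luciferase construct) were seeded at 2,000 per well, rested 5 hr at 37C, then exposed to DMSO-dissolved compounds for 24 hr. Activation was read as luciferase luminescence.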
# [19] = qHTS assay to identify small molecule agonists of the progesterone receptor (PR) signaling pathway - cell viability counter screen (AID 1346799; calls by dose curve; also: nearly all actives have a fitted effect of over 45% in size)
# Summary of the method: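 Here, 3,000 PR-UAS-bla HEK293T cells per well were treated with compounds for 16 hr after a 6 hr preincubation at 37C and 5% CO2; cell viability is the CellTiter-Glo luminescence signal.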
# Thyrotropin-releasing hormone receptor (Homo sapiens), sequence (P34981 whole entry, looked up): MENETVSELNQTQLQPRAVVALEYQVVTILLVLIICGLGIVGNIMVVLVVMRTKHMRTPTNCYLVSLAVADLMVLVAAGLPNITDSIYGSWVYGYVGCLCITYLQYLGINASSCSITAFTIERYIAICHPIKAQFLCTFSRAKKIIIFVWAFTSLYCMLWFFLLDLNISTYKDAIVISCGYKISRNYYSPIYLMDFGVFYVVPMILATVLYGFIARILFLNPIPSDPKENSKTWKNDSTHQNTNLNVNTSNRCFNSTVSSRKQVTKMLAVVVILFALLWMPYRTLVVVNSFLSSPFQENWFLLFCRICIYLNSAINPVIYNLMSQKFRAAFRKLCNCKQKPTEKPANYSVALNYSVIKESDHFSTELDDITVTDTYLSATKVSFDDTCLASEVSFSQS
# Progesterone receptor (Homo sapiens), sequence (P06401 whole entry, looked up): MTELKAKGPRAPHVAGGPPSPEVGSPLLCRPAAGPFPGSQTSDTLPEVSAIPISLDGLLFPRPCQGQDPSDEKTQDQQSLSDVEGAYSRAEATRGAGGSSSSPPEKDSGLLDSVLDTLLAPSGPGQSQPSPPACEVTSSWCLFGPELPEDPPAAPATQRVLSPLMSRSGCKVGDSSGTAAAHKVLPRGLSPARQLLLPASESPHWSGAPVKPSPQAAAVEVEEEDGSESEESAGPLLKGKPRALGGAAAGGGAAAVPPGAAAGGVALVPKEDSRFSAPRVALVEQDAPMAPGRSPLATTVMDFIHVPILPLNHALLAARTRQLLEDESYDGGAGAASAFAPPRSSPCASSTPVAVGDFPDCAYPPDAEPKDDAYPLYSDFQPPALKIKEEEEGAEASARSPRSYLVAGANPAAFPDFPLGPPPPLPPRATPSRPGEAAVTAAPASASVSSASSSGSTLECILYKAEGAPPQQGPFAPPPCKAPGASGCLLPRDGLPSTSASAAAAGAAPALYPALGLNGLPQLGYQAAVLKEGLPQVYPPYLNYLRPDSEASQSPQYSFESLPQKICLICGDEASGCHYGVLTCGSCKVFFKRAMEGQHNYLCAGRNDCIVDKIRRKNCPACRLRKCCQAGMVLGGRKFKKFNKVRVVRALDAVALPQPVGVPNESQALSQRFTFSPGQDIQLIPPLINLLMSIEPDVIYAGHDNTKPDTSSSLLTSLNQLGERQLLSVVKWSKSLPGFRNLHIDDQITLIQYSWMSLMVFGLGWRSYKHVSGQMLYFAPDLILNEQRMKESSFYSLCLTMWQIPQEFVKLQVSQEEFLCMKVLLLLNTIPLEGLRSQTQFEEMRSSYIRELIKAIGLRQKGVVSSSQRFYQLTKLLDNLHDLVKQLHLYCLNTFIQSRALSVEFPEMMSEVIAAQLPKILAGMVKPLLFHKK
# Nuclear receptor subfamily 1 group I member 2 (Rattus norvegicus), sequence (Q9R1A7 whole entry, looked up): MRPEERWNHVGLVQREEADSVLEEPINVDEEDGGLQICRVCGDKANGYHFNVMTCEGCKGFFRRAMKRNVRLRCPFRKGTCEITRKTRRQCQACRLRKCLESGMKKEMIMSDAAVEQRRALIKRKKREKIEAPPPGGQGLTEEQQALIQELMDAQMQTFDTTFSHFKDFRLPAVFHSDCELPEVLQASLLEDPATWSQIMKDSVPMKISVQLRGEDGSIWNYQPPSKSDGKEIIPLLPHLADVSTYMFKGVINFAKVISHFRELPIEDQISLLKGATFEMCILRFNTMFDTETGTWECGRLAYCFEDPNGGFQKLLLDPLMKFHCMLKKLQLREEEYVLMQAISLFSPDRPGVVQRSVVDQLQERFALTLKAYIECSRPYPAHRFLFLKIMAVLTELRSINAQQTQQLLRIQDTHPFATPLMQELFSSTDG
# Cytochrome P450 2D6 (Homo sapiens), sequence (P10635 whole entry, looked up): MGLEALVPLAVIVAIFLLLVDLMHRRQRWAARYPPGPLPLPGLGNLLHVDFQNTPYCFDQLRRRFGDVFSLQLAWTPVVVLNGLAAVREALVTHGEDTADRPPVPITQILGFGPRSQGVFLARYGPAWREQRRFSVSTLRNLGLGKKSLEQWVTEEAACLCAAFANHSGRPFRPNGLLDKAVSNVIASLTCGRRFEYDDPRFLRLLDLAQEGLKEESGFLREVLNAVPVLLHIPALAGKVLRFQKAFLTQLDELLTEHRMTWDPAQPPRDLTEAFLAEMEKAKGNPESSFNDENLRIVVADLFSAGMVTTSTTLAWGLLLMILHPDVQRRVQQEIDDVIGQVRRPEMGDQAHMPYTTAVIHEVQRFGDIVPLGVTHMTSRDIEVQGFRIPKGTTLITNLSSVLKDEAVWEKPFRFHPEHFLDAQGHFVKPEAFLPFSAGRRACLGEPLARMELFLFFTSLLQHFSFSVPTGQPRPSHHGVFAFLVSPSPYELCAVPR
# Nuclear receptor subfamily 1 group I member 2 (Homo sapiens), sequence (O75469 whole entry, looked up): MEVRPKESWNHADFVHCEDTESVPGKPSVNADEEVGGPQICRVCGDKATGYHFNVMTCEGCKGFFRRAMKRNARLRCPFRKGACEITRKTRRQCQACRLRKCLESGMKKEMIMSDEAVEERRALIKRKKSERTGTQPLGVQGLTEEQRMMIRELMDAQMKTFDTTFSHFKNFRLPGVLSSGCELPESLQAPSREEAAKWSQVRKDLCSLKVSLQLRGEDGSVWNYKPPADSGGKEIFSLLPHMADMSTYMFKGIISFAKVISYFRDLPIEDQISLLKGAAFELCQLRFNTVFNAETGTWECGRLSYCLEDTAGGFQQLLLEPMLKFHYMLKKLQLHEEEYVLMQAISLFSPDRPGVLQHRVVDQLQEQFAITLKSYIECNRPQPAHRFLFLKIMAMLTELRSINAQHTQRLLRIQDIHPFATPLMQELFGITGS
Structure (SMILES),Potency [1],Potency [2],Potency [3],Potency [4],Potency [5],outcome [6],Potency [7],Potency [8],Potency [9],Potency [10],Potency [11],Potency [12],Potency [13],Potency [14],Potency [15],max activation [16],Potency [17],Potency [18],Potency [19],Potency [16]
C=CCNCC=C,inactive,inactive,inactive,inactive,inactive,inactive,inactive,inactive,inactive,inactive,inactive,,,,,,,,,
[O-]/[N+](=N\O)c1ccccc1,inactive,inactive,inactive,inactive,inactive,inactive,inactive,inactive,inactive,inactive,,inactive,inactive,inactive,,,,,,
C=CC(C)(O)CCC=C(C)C (configuration not stated),inactive,inactive,inactive,inactive,inactive,inactive,inactive,inactive,inactive,inactive,inactive,inactive,,inactive,inactive,,,,,
Cc1ccc(S(=O)(=O)O)cc1C,inactive,inactive,inactive,inactive,inactive,inactive,,inactive,inactive,inactive,inactive,,inactive,inactive,inactive,-0.712% (inactive),inactive,inactive,,
C=C1C[C@H]2[C@@H]3C=C(C)C4=CC(=O)CC[C@]4(C)[C@H]3CC[C@]2(C)[C@@]1(OC(C)=O)C(C)=O,inactive,,,inactive,inactive,inactive,,,inactive,,31.3 µM (active),,,inactive,,,inactive,inactive,,
Oc1c(Cl)ccc(Cl)c1Cl,inactive,,inactive,inactive,inactive,inactive,,inactive,inactive,inactive,inactive,inactive,inactive,,71 µM (active),,,,,
NCCN,inactive,inactive,inactive,inactive,inactive,inactive,,inactive,inactive,inactive,inactive,,,,31.7 µM (active),-1.7% (inactive),inactive,inactive,inactive,
C=C[C@@]1(C)CC(=O)[C@]2(O)[C@@]3(C)[C@@H](O)CCC(C)(C)[C@@H]3[C@H](O)[C@H](OC(C)=O)[C@@]2(C)O1,inactive,inactive,24.3 µM (active) and 15 µM (active),inactive,inactive,inactive,inactive,68.6 µM (active),inactive,inactive,,,,inactive,63.3 µM (active) and inactive,,,,,5.01 µM (active)
COc1cc([C@H]2Oc3cc([C@H]4Oc5cc(O)cc(O)c5C(=O)[C@@H]4O)ccc3O[C@@H]2CO)ccc1O,inactive,inactive,inactive,inactive,inactive,,,60.9 µM (active) and inactive,inactive,60.9 µM (active) and inactive,60.9 µM (active) and inactive,inactive,,inactive,,-6.88% (inactive),inactive,inactive,inactive,
CC(C)[N+](C)(CCOC(=O)C1c2ccccc2Oc2ccccc21)C(C)C,inactive,inactive,inactive,inactive,inactive,inactive,,inactive,inactive,,inactive,,inactive,,100 nM (active) and 195 nM (active),0.826% (inactive),inactive,inactive,,
C=C[C@H]1CN2CC[C@H]1C[C@@H]2[C@@H](O)c1ccnc2ccc(OC)cc12,inactive,inactive,inactive,,inactive,inactive,inactive,inactive,inactive,inactive,,,,,,-2.45% (inactive),,,,
